PubChem BioAssay AID933 (National Center for Advancing Translational Sciences (NCATS), 2007)
Results filed as inconclusive are left out. Active and inactive are the calls of the source. Calls come from the whole dose curve; as a rule, active = well fitted activation curve with a large enough effect in the signal ratio, with a control signal flat; inconclusive = small, poorly fitted or top-dose-only effect, or a change in a side signal; inactive = flat fitted curve, though single readings scatter; the % refers to the signal ratio.

Target: Thyrotropin receptor (Homo sapiens) (UniProt P16473)
Experiment: Secondary Concentration-Response Assay for Agonists of the Thyroid Stimulating Hormone Receptor: HTRF Activity Detection;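 for activation: HEK 293 cells stably expressing human TSHR with RO 20-1724 phosphodiesterase inhibitor; % of control where 0% means no effect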
Details: HEK293-TSHR cells, cAMP HTRF ratio, 30 min; series mostly up to 91.7 µM; activation: at the top concentration
How it was run: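 Orthogonal confirmation in a separate TSHR-transfected HEK 293 line: cells in medium with 10 % FCS and 100 uM RO 20-1724 got compound for 30 min at room temperature. cAMP was measured by HTRF (d2-cAMP/anti-cAMP antibody), 615/660 nm emission.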
Potency is the fitted concentration of half-maximal effect.

Thyrotropin receptor (Homo sapiens), sequence (P16473 whole entry, looked up): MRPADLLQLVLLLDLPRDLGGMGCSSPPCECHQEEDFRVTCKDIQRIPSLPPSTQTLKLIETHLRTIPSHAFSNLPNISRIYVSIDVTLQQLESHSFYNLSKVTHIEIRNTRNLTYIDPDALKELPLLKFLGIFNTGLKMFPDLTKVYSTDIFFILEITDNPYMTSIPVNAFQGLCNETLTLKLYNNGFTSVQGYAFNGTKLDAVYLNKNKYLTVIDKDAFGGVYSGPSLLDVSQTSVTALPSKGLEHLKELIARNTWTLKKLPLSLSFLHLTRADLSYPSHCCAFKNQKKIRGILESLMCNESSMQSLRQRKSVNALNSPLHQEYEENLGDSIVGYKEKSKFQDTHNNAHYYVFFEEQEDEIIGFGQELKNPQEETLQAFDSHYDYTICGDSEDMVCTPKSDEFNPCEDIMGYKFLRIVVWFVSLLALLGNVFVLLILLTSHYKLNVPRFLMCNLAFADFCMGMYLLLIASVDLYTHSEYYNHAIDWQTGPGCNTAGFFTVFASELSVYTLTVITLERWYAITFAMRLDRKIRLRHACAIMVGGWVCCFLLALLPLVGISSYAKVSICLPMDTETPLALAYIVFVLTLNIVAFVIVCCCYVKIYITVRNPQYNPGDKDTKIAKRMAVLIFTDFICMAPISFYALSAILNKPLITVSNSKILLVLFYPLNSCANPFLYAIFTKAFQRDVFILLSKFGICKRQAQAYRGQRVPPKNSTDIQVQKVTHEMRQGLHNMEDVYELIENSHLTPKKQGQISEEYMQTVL

activation, inactive:
Cc1ccccc1N1C(=O)c2ccccc2N2C(=O)c3ccccc3C12 (stereo not given) 1.03%
COc1ccc(C2Nc3ccccc3C(=O)N2Cc2ccccc2)cc1COc1cccc(C(F)(F)F)c1 (stereo not given) 6.58%
COC(=O)c1cc(NC2c3ccccc3C(=O)N2c2cccnc2)cc(C(=O)OC)c1 (stereo not given) -0.103% [at 0.00035 µM]
COc1ccc(C2Nc3ccccc3C(=O)N2c2cccc3ccccc23)cc1COc1c(C)cccc1C (stereo not given) 1.6%
Brc1ccc(Oc2nnnn2-c2ccccc2)cc1 -1.07% [at 0.00035 µM]
COc1ccc(C2Nc3ccccc3C(=O)N2c2ccccc2)cc1CSc1ccccn1 (stereo not given) 0.586%
COc1ccc(N2C(=O)c3ccccc3NC2c2ccc(OC)c(COc3ccccc3F)c2)cc1 (stereo not given) 1.29%
COc1cccc(C(c2nnnn2Cc2ccccc2)N2CCN(C(=O)c3ccco3)CC2)c1OC (stereo not given) 0.497% [at 0.00035 µM]
COc1cc(C2Nc3ccccc3C(=O)N2Cc2ccccc2)ccc1OCc1ccccc1 (stereo not given) 1.28%
COc1ccc(C(=O)N(Cc2ccco2)Cc2cccs2)cc1 4.57%
CCOC(=O)C1C(=O)Nc2nc(C)nn2C1c1ccccc1 (stereo not given) 2.16% [at 0.00035 µM]
CCOC(=O)CCc1c(C)nc2c(c(C)nn2C(C)(C)C)c1C 0.0158% [at 0.00035 µM]
COc1ccc(-c2cc(C(F)(F)F)nc(SCCC(=O)N3CCOCC3)n2)cc1 0.123% [at 0.00035 µM]
CCc1ccccc1NC1=NCC(=O)N1Cc1ccc(OC)cc1 0.0927% [at 0.00035 µM]
COc1cccc(CN2C(=O)CN(C3CCCCC3)C(=O)C2c2ccc(F)cc2)c1 (stereo not given) 0.406% [at 0.00035 µM]
COc1ccc2c(c1OC)C(=O)N1c3ccccc3C(=O)N(c3ccccc3F)C21 (stereo not given) 2.15%
O=C1C2C3CCCC3=C3CCCC3C2C(=O)N1c1cccc(Cl)c1 (stereo not given) 1.67%
COc1ccc(C2Nc3ccccc3C(=O)N2c2ccc(Cl)cc2)cc1COc1ccc(NC(C)=O)cc1 (stereo not given) 8.76%
COc1ccc(N2C(=O)c3ccccc3NC2c2ccc(OC)c(CSc3ccccn3)c2)cc1 (stereo not given) 0.621%
COc1cccc(OCc2cc(C3Nc4ccccc4C(=O)N3Cc3ccco3)ccc2OC)c1 (stereo not given) 0.612%
CCOC(=O)c1ccc(NC(=O)c2ccc(CN3CCOCC3)cc2)cc1 0.768% [at 0.00035 µM]
O=C(c1ccco1)N(Cc1cccs1)c1ccc(O)cc1 1.56%
COc1ccc(C2Nc3ccccc3C(=O)N2C2CCCC2)cc1COc1ccc(NC(C)=O)cc1 (stereo not given) 29.4%
COc1ccc(C2Nc3ccccc3C(=O)N2Cc2ccco2)cc1OC (stereo not given) 1.75%
COc1ccc(/C=C2/C(=O)NC(=O)N(Cc3ccco3)C2=O)cc1COc1ccc(NC(C)=O)cc1 1.65%
COc1ccc2c(c1OC)C(=O)N1c3ccccc3C(=O)N(c3ccccc3)C21 (stereo not given) 0.932%
COc1ccc(C2Nc3ccccc3C(=O)N2Cc2ccco2)cc1COc1cccc(NC(C)=O)c1 (stereo not given) 8.92%
CCS(=O)(=O)N1CCN(C(C)CCc2ccccc2)CC1 (stereo not given) 0.972% [at 0.00035 µM]
O=C1c2ccccc2NC(c2c(Cl)cccc2Cl)N1Cc1ccccc1 (stereo not given) 1.83%
O=C1c2ccccc2NC(c2cc(Br)c3c(c2)OCO3)N1Cc1ccco1 (stereo not given) 12.2%
Cc1ccccc1NC(=O)CSc1nnc(-c2ccoc2C)n1CCc1ccccc1 -0.0378% [at 0.00035 µM]
O=C(c1cccs1)N(Cc1ccco1)c1ccc(O)cc1 1.25%
COc1cc2c(N3CCOCC3)cc(O)c(CC(=O)Nc3ccccc3)c2cc1OC 0.478% [at 0.00035 µM]

Potency, active:
COc1ccc(C2Nc3ccc(NC(=O)COC(C)=O)cc3C(=O)N2Cc2ccccc2)cc1COc1ccc(NC(C)=O)cc1 (stereo not given) 8.91 µM
O=C(COC(=O)C12CC3CC(CC(Br)(C3)C1)C2)NCc1ccco1 10 µM
